Source: the supplement of paper PMC11732987, “Enantioselective OTUD7B fragment discovery through chemoproteomics screening and high-throughput optimisation” (Communications Chemistry, 2025)

How the values were obtained:
Assay in all cases: log2 ratio of Biotin-Ahx-Ub-VS probe labelling (fragment/DMSO); higher = less target engagement (more negative = stronger competition), active = hit call of the paper (q ≤ 0.05, log2 ratio ≤ -1)
Conditions in all cases: compound concentration: 200 uM; treatment time: 3 h
[1] = target: T1, ALG13 (UniProt Q9NP73)
T1 sequence (whole entry): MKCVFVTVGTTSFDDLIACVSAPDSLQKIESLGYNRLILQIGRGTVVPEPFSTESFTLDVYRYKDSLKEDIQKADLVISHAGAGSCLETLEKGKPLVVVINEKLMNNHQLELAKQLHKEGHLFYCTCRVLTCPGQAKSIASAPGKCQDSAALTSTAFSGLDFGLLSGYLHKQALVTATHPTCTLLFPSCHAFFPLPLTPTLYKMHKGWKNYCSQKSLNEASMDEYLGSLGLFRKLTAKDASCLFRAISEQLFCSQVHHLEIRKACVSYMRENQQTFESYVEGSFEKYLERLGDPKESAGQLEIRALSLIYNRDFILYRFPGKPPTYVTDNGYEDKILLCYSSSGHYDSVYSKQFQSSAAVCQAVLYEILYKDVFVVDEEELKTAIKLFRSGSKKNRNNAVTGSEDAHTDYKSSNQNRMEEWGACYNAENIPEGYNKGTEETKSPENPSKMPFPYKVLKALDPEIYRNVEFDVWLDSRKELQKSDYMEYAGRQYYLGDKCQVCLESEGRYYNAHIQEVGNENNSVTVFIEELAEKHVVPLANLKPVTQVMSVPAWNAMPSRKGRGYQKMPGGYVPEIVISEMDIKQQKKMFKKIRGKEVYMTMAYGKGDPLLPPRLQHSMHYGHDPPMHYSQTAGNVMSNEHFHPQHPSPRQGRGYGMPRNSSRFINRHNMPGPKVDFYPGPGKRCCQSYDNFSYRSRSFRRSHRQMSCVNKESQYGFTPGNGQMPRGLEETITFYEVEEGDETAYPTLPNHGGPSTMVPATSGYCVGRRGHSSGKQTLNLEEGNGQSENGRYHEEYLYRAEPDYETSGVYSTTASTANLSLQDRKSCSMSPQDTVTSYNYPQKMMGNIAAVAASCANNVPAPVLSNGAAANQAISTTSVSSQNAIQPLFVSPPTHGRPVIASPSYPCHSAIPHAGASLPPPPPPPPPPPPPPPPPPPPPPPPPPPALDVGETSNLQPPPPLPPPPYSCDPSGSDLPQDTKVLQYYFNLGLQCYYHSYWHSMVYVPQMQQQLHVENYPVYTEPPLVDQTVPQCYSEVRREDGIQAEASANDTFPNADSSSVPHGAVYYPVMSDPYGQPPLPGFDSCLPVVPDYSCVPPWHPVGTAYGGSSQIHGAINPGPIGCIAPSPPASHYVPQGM
In short: (§1)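 Fragment (200 µM) or vehicle was incubated for 3 h with triplicate HEK293T lysate samples of 495 µg, which were then treated with Biotin-Ahx-Ub-VS at 0.5 µM final for 1 h. Labelled DUBs were enriched on NeutrAvidin, digested with LysC and trypsin, and analysed by diaPASEF LC-MS/MS. Values are average log2 fragment/vehicle ratios from an unpaired t-test on global-median-normalised Spectronaut label-free quantities, using proteins with ≥2 unique peptides.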

[2] = target: ATXN3 (UniProt P54252)
ATXN3, sequence (P54252 whole entry): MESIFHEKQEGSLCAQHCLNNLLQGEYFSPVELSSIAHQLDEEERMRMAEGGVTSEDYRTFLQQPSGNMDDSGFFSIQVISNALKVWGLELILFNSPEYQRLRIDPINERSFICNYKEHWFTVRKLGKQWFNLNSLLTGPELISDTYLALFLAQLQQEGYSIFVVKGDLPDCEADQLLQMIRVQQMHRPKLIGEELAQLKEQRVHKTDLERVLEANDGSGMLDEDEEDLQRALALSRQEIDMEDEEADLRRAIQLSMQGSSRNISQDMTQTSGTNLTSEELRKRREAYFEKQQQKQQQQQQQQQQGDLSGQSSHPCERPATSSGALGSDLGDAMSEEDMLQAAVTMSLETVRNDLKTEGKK
In short: as §1

[3] = target: T2, BAP1 (UniProt Q92560)
T2 sequence (whole entry): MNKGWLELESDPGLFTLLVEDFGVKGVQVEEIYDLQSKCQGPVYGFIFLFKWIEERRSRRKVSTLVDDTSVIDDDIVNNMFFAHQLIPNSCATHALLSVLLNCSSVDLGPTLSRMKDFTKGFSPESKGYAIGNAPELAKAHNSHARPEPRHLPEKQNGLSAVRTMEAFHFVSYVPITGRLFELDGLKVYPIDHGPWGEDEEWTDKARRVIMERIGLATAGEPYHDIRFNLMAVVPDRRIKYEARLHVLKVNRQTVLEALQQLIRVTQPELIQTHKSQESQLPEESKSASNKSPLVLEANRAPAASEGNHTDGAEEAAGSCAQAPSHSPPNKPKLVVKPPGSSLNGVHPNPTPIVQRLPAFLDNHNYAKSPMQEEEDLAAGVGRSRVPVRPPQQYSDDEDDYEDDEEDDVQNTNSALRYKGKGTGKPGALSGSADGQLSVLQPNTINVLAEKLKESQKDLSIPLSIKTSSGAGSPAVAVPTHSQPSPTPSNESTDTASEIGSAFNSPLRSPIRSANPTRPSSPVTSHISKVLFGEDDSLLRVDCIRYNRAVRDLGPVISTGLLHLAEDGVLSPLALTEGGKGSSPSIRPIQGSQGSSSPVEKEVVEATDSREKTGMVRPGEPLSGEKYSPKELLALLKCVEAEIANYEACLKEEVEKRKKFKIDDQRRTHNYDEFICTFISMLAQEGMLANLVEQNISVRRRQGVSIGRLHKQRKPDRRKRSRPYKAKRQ
In short: as §1

[4] = target: EIF3F (UniProt O00303)
EIF3F, sequence (O00303 whole entry): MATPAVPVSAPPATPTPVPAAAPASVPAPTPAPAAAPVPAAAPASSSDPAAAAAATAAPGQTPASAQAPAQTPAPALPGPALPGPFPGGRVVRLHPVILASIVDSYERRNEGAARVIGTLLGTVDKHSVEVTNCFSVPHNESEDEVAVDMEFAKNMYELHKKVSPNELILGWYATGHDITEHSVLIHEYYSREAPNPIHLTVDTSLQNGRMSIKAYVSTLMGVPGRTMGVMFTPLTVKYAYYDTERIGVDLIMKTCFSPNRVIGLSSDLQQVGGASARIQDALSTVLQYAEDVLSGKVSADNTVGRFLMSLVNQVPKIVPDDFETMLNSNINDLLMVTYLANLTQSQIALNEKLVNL
In short: as §1

[5] = target: EIF3H (UniProt O15372)
EIF3H, sequence (O15372 whole entry): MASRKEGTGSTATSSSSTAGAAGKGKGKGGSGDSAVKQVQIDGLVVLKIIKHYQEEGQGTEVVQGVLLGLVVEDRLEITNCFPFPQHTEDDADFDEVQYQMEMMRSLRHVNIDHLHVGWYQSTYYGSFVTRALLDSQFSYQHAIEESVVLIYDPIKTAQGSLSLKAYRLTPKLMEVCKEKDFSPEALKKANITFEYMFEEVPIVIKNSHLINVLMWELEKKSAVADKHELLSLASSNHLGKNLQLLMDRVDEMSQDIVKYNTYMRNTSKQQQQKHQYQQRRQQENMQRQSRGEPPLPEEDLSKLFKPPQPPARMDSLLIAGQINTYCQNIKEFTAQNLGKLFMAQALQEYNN
In short: as §1

[6] = target: T3, FAM105A (UniProt Q9NUU6)
T3 sequence (whole entry): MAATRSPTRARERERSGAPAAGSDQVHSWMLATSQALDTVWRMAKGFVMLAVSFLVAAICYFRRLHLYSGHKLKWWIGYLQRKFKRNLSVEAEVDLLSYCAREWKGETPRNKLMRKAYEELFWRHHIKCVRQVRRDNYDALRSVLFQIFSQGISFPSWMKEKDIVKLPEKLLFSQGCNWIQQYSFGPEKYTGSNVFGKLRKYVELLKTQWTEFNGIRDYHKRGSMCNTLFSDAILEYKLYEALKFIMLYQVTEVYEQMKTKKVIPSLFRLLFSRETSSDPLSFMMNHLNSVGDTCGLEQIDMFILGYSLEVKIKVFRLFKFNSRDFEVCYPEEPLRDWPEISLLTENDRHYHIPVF
In short: as §1

[7] = target: OTUB1 (UniProt Q96FW1)
OTUB1, sequence (Q96FW1 whole entry): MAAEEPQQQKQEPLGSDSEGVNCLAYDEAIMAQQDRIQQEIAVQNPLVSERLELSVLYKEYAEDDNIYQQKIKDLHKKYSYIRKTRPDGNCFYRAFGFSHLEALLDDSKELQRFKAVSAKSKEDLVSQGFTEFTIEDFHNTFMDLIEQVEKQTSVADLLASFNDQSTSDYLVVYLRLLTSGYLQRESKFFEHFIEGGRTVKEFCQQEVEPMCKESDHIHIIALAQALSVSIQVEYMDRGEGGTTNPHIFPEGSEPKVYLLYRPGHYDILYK
In short: as §1

[8] = target: T4, OTUD4 (UniProt Q01804)
T4 sequence (whole entry): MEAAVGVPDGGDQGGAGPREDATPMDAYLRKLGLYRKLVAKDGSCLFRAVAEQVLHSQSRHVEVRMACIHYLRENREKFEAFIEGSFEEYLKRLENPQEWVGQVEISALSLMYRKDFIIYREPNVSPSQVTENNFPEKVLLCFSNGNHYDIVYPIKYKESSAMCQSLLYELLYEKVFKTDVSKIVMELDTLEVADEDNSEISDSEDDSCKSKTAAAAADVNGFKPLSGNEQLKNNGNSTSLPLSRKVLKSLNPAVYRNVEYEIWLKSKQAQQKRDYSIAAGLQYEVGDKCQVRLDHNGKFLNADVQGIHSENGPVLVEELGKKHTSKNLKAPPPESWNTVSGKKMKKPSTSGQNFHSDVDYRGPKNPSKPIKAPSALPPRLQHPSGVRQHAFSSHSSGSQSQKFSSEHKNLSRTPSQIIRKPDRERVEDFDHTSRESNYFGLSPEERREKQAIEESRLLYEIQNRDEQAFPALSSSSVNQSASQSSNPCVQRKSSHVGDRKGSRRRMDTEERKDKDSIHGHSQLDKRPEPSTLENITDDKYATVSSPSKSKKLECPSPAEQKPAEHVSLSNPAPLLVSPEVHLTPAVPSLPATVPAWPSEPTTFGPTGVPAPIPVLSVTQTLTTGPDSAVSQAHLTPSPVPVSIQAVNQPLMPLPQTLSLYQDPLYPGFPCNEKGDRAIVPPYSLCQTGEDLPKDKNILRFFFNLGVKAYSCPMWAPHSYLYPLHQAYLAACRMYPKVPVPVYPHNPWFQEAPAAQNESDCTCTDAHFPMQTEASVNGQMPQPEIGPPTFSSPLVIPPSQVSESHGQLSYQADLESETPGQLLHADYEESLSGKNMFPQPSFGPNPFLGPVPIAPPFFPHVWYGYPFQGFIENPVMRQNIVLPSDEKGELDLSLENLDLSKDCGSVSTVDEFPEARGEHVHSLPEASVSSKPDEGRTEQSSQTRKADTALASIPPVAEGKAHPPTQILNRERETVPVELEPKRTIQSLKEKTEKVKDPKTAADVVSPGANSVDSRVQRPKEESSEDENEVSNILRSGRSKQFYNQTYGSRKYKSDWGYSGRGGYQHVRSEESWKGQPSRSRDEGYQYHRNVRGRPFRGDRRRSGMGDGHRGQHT
In short: as §1

[9] = target: T5, OTUD5 (UniProt Q96G74)
T5 sequence (whole entry): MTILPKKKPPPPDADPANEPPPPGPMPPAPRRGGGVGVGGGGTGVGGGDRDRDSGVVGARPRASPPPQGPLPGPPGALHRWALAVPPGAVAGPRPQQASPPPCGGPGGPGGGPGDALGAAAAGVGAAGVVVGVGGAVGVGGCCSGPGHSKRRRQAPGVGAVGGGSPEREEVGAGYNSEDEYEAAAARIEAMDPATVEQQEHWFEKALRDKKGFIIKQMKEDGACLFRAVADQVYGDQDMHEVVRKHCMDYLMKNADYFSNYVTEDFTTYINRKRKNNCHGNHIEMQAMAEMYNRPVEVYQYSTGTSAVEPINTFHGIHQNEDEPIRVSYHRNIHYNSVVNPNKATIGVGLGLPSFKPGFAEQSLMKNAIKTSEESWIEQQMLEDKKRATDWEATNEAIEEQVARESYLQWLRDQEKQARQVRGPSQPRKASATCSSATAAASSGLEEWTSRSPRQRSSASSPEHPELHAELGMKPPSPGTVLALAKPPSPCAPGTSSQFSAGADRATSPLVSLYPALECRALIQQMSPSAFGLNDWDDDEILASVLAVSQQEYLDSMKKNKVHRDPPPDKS
In short: as §1

Measured: log2 ratio of Biotin-Ahx-Ub-VS probe labelling

CCc1c[nH]c(CNC(=O)CCl)n1.Cl
inactive: [1] 0.0285 | [2] -0.421 | [3] -0.464 | [4] -1.13 | [5] 0.281 | [6] 0.0309 | [7] -0.461 | [8] -0.214 | [9] -0.482
